Screening data from PubChem.
MEP2-GFP yeast: alters MEP2-GFP fluorescence in TOR pathway yeast screen; S. cerevisiae MEP2-GFP strain, flow cytometry GFP, 3 h; 100% = DMSO control level; GFP response vs DMSO, % at 10 µM; actives 0.51% (n = 330,000);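 active = GFP response versus DMSO above a set limit, roughly screen mean plus 3 SD, cut at about 180% in these data; inconclusive = fewer than 70 cells counted for a yeast strain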;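 also: median GFP fluorescence of the barcode-gated MEP2-GFP cells per well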
Myeloid diff MLP: myeloid differentiation induction | ER-HoxA9 myeloid progenitors, lysozyme-GFP differentiation, flow cytometry | calls only at 10 µM | actives 1% (n = 360,000);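 active = normalized GFP-positive differentiation at or above the plate's own cutoff, the solvent-only control mean plus 3 SD; inconclusive = no clear call, values can overlap the other calls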;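 also: cells exposed to compound for four days before flow analysis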
LAP4 TOR yeast: yeast TOR pathway LAP4-GFP modulation; actives 0.34% (n = 320,000); GFP response vs DMSO, % at 10 µM; AID 2023; S. cerevisiae LAP4-GFP multiplex, flow cytometry GFP, 3 h; median GFP as percent of DMSO wells;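 active = GFP response vs DMSO above a set limit, about the screen mean plus 3 SD, cut at about 150% in these data; inconclusive = under 70 cell events counted for the yeast strain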
RPL19A-GFP yeast: alters RPL19A-GFP fluorescence in TOR pathway yeast screen; percent response vs DMSO, % at 10 µM; S. cerevisiae RPL19A-GFP strain, flow cytometry, 3 h; stronger effect = lower value; actives 0.3% (n = 330,000); AID 2025;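 active = percent response vs DMSO below 50%; inconclusive = fewer than 70 events counted for the yeast strain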;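 also: median channel GFP fluorescence of the barcoded RPL19A-GFP strain; lower means less RPL19A-GFP as with rapamycin TOR inhibition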
AGP1 TOR yeast: modulators of TOR pathway AGP1-GFP in S. cerevisiae | GFP response vs DMSO, % at 10 µM | AID 2066 | actives 0.02% (n = 320,000) | S. cerevisiae AGP1-GFP multiplex flow cytometry, 3 h; GFP as percent of DMSO wells;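 active = GFP response relative to DMSO above a set limit, near screen average plus 3 SD, cut at about 150% in these data; inconclusive = fewer than 70 cells counted for the yeast strain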;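 also: median GFP channel fluorescence of the gated AGP1 strain per well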
CIT2 TOR yeast: alters CIT2-GFP fluorescence in TOR pathway yeast screen. actives 0.065% (n = 320,000). GFP response vs DMSO, % at 10 µM. S. cerevisiae CIT2-GFP strain, flow cytometry, 3 h; 100 means same as DMSO wells;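 active = GFP response relative to DMSO above a set limit, near the screen mean plus 3 SD, cut at about 150% in these data; inconclusive = Fewer than 70 cells measured for a yeast strain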;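 also: ratio of well median GFP fluorescence to mean of DMSO wells on the plate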
Myeloid diff CP1: myeloid differentiation induction; shares compounds with Myeloid diff MLP; ER-HoxA9 myeloid progenitors, GFP/Mac1 double-positive flow; calls only; actives 2% (n = 2,300); AID 651706;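 active = share of green or green-and-red cells above 9 and 9% in run 1 or 4 and 3% in run 2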
GFP autofluor: compound fluorescence in myeloid differentiation counter-screen; actives 7.4% (n = 2,300); ER-HoxA9 myeloid progenitors, no estrogen, GFP autofluorescence flow cytometry; vehicle wells 0%, positive control 100%; AID 651707; shares compounds with Myeloid diff MLP; fluorescence response, % (no concentration beside the values);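 active = over 5% cells positive for green fluorescent reporter, or over 2% positive for both it and APC stain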
Each line names hits and unclear results; the compound was inactive in the other large screens (follow-up assays come after a bar, where shown). In the library only some 1.8% were active in any assay of this set; here they are far more common.

CC/C(=N/NC(=O)c1ccc2c(c1)OCO2)c1ccccc1O	none | Myeloid diff CP1 inactive | GFP autofluor inactive
CC(=O)N1CCN(CC(=O)Nc2ccc(C)c(S(=O)(=O)N(C)C)c2)CC1	none
COc1ccc(S(=O)(=O)Nc2cccc(-c3ccc4nncn4n3)c2)cc1	none | Myeloid diff CP1 inactive | GFP autofluor inactive
Cc1ccc(-c2csc(NC(=O)c3c(C)noc3C)n2)cc1	Myeloid diff MLP active | Myeloid diff CP1 inactive | GFP autofluor inactive
CCCn1c(=N)c(C(=O)NCC2CCCO2)cc2c(=O)n3cccc(C)c3nc21 (stereo unspecified)	MEP2-GFP yeast inconclusive, LAP4 TOR yeast inconclusive, RPL19A-GFP yeast inconclusive, AGP1 TOR yeast inconclusive, CIT2 TOR yeast inconclusive
O=C(NCc1n[nH]c(=S)n1-c1ccccc1)c1cccs1	none
O=C(CCN1CCCCCC1)Nc1ccccc1F	none
CCOC(=O)N1CCN(c2ccc(Cl)c(Cl)c2)CC1	Myeloid diff MLP active | Myeloid diff CP1 inactive | GFP autofluor inactive
C[C@@H]1CN([C@H](C)CO)C(=O)c2cc(C#CC3CCCCC3)cnc2O[C@H]1CN(C)Cc1cccnc1	none (no result: MEP2-GFP yeast, LAP4 TOR yeast, RPL19A-GFP yeast, AGP1 TOR yeast, CIT2 TOR yeast) | Myeloid diff CP1 inactive | GFP autofluor inactive
CCc1c(-c2ccccc2F)ncn1Cc1cccc(-c2ccccc2)c1	none (no result: MEP2-GFP yeast, LAP4 TOR yeast, RPL19A-GFP yeast, AGP1 TOR yeast, CIT2 TOR yeast) | Myeloid diff CP1 inactive | GFP autofluor inactive
CCN1/C(=C/C=C/C=C/C=C/c2sc3ccccc3[n+]2CC)Sc2ccccc21	RPL19A-GFP yeast inconclusive | Myeloid diff CP1 inactive | GFP autofluor 43
CCC(CO)Oc1cc(NCc2ccc(Cl)cc2)c2ncn(C(C)C)c2c1 (stereo unspecified)	none | Myeloid diff CP1 inactive | GFP autofluor inactive
Cn1c(-c2ccccc2)c[n+]2c1-c1ccccc1C2	none | Myeloid diff CP1 active | GFP autofluor inactive
CC1=CCC2C(=O)N(c3ccc(N4CCOCC4)cc3)C(=O)C2C1 (stereo unspecified)	none (no result: LAP4 TOR yeast, AGP1 TOR yeast, CIT2 TOR yeast)
COc1cnc(SCC(=O)O)[nH]c1=O	none
O=[N+]([O-])CC(c1ccccc1)c1c[nH]c2ccccc12 (stereo unspecified)	Myeloid diff MLP active | Myeloid diff CP1 inactive | GFP autofluor inactive
OC[C@@H]1CN(Cc2ccccc2)C[C@H](n2cnc3c(NCc4ccco4)ncnc32)O1	Myeloid diff MLP active (no result: MEP2-GFP yeast, LAP4 TOR yeast, RPL19A-GFP yeast, AGP1 TOR yeast, CIT2 TOR yeast) | Myeloid diff CP1 inactive | GFP autofluor inactive
CCOC(=O)c1ccc(NC(=O)c2ccccc2N(C)S(=O)(=O)c2ccccc2)cc1	none
Fc1ccc2nc(C3CCCCN3Cc3nc(CC4CC4)no3)[nH]c2c1 (stereo unspecified)	none | Myeloid diff CP1 inactive | GFP autofluor inactive
Cc1ccc(NS(=O)(=O)c2c(C)[nH]c(C)c2C(=O)N2CCCCC2)cc1C	none
CC1CCc2sc(-c3n[nH]c(=S)o3)cc2C1 (stereo unspecified)	none
COc1ccccc1NC(=O)Cn1c2ccccc2c2nc3n(c(=O)c21)CCS3	Myeloid diff MLP active | Myeloid diff CP1 inactive | GFP autofluor inactive
COc1nc(C)ccc1-c1noc(-c2ccccn2)n1	none (no result: RPL19A-GFP yeast) | Myeloid diff CP1 inactive | GFP autofluor inactive
CCCCNC(=S)NNC(=O)c1csc(C)c1	none | Myeloid diff CP1 inactive | GFP autofluor inactive
Cc1cc(C(=O)CN2C(=O)C(=O)N(Cc3ccccc3)C2=O)c(C)n1Cc1ccc(F)cc1	none
CC(=O)c1ccc(C2CC(OCCF)=CC(=O)O2)cc1 (stereo unspecified)	none (no result: MEP2-GFP yeast, LAP4 TOR yeast, RPL19A-GFP yeast, AGP1 TOR yeast, CIT2 TOR yeast)
COc1ccc(-c2nc(N)ncc2Oc2ccccc2Br)c(O)c1	Myeloid diff MLP active | Myeloid diff CP1 inactive | GFP autofluor inactive
COC(=O)[C@@H]1C[C@H]2CC[C@H](O)C[C@H]2N1Cc1ccc(C(F)(F)F)cc1	none
CCOCCn1c(CN(Cc2ccccc2)Cc2ccccc2)nc2c1c(=O)n(C)c(=O)n2C	Myeloid diff MLP inconclusive
CCN(CC)c1ccc(C=NNc2ccc([N+](=O)[O-])cn2)cc1	Myeloid diff MLP active (no result: MEP2-GFP yeast, LAP4 TOR yeast, RPL19A-GFP yeast, AGP1 TOR yeast, CIT2 TOR yeast) | Myeloid diff CP1 inactive | GFP autofluor 13
O=C(NCC(=O)N1CC=C(c2ccccc2)CC1)c1ccc(OC(F)F)cc1	none | Myeloid diff CP1 inactive | GFP autofluor inactive
COc1ccc2cc(C3CC=C(CO)CN3S(=O)(=O)c3ccccc3[N+](=O)[O-])n(C(=O)OC(C)(C)C)c2c1 (stereo unspecified)	none (no result: MEP2-GFP yeast, LAP4 TOR yeast, RPL19A-GFP yeast, AGP1 TOR yeast, CIT2 TOR yeast)
O=C1N=C(N2CCN(Cc3ccccc3)CC2)S/C1=C/c1cccs1	Myeloid diff MLP active | Myeloid diff CP1 inactive | GFP autofluor inactive
O=C(CCN1C(=O)C2C3C=CC(C4CC34)C2C1=O)Nc1ccc(Cl)cc1O (stereo unspecified)	Myeloid diff MLP active | Myeloid diff CP1 inactive | GFP autofluor inactive
Cc1ccc(S(=O)(=O)NCc2ccco2)cc1C	none
CC1Cc2ccccc2N1C(=S)Nc1cccc(S(=O)(=O)N(C)C)c1 (stereo unspecified)	none
O=C(Cc1ccccc1)N/N=C/c1ccc([N+](=O)[O-])s1	Myeloid diff MLP active | Myeloid diff CP1 inactive | GFP autofluor inactive
CC(Sc1cccc[n+]1[O-])C(=O)Nc1cc(Cl)c(Cl)cc1Cl (stereo unspecified)	none
COc1cc(/C=C/C(=O)OC[C@H]2O[C@H](OC3(CO)OC(CO)C(O)C3O)[C@H](O)[C@@H](O)[C@@H]2O)ccc1O (stereo partly specified)	none | Myeloid diff CP1 inactive | GFP autofluor inactive
COc1ccc(C(=O)NCCS(=O)(=O)NCc2ccco2)cc1	none
CC(=O)Oc1ccc(Cn2cnc3cc4ccccc4cc32)cc1	none | Myeloid diff CP1 inactive | GFP autofluor inactive
NS(=O)(=O)c1ccc(NC(=O)CN2CCCc3ccccc32)cc1	Myeloid diff MLP active (no result: LAP4 TOR yeast, AGP1 TOR yeast, CIT2 TOR yeast) | Myeloid diff CP1 inactive | GFP autofluor inactive
CCn1c(SCC(=O)OCc2ccccc2)nnc1-c1ccco1	none
CC(=O)c1c(C)n(CC(=O)NCc2ccc3c(c2)OCO3)c2ccccc12	Myeloid diff MLP active | Myeloid diff CP1 inactive | GFP autofluor 98
CCOc1ccccc1NC(=O)NCc1ccccc1	none
Cc1nc(-c2ccc(S(=O)(=O)N3CCN(c4cccc(C)c4C)CC3)cc2)co1	none
O=[N+]([O-])c1cccc(/C(=N/N=C/c2ccccc2Br)C23CN4CN(CN(C4)C2)C3)c1	Myeloid diff MLP active | Myeloid diff CP1 inactive | GFP autofluor inactive
Cc1c(Nc2ncnc3nc[nH]c23)c(=O)n(-c2ccccc2)n1C	none
Cc1cc(C)n(-c2nc(NCc3cccnc3)c3c4c(sc3n2)COC(C)(C)C4)n1	none
O=C(CCNC(=O)c1ccco1)Nc1ccc(OC(F)(F)F)cc1	none
CC(=O)COC(=O)CCc1nc2ccccc2[nH]c1=O	none
CC(Oc1ccc(-c2ccccc2)c(F)c1)c1ccn(S(=O)(=O)c2ccc(F)cc2)n1 (stereo unspecified)	none | Myeloid diff CP1 inactive | GFP autofluor inactive
O=C(Cc1cccs1)N=Nc1c(O)[nH]c2ccc(Br)cc12	none
CCCCNC(=O)CS(=O)Cc1nc(-c2cccc(C)c2)oc1C (stereo unspecified)	none
